Assay [1] can be described thus: NCI Yeast Anticancer Drug Screen. Data for the rad50 strain (AID 155).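 Note: 0% = growth of vehicle-only cultures of the same strain.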 Conditions: S. cerevisiae rad50 strain growth inhibition; at 50.0 µM; hits give high values. An outline of the steps:
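Growth of the mutant yeast was measured after compound exposure and referenced to vehicle-treated cultures.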

Assay [2] can be described thus: NCI Yeast Anticancer Drug Screen. Data for the mec2-1 strain (AID 157). Conditions: S. cerevisiae mec2-1 strain, at 50.0 µM, hits give high values. In short, it runs like this: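 Test agents were screened against the mec2-1 yeast strain, with defined DNA repair or cell cycle alteration. Growth was scored as inhibition against vehicle-only controls.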
The nature of assay [3]: NCI Yeast Anticancer Drug Screen. Data for the sgs1 mgt1 strain (AID 161).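 Note: 0% = growth of cultures given vehicle only.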 Conditions: S. cerevisiae sgs1 mgt1 strain, at 50.0 µM, hits give high values. In short, it runs like this: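 Read-out: growth inhibition vs vehicle controls. Cells: mutant yeast strain deficient in DNA damage repair.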
Assay [4] is described as follows: NCI Yeast Anticancer Drug Screen. Data for the cln2 rad14 strain (AID 165).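 Note: 0% = growth equal to vehicle treated cultures.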 Conditions: S. cerevisiae cln2 rad14 strain, at 50.0 µM, hits give high values. In short, it runs like this: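 Growth of compound-exposed yeast (cln2 rad14 genotype) measured and expressed as inhibition relative to vehicle.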
Assay [5] in a line: NCI Yeast Anticancer Drug Screen. Data for the bub3 strain (AID 167). To be noted: S. cerevisiae bub3 mutant strain, at 50.0 µM, hits give high values. In short, it runs like this: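 Whole-cell yeast assay. The mutant strain was incubated with compounds, and growth inhibition was determined by comparison with vehicle-treated cells.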
Assay [6] can be described thus: NCI Yeast Anticancer Drug Screen. Data for the mlh1 rad18 strain (AID 175). To be noted: S. cerevisiae mlh1 rad18 strain growth inhibition; at 50.0 µM; hits give high values. An outline of the steps: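 In this whole-cell yeast screen, a strain with altered DNA damage repair is challenged with compound, and its growth is measured against matched vehicle-treated controls.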

About 79,000 compounds went through this panel and 15% of them were active in at least one assay; those are over-represented in the sample as a whole. Values without a mark were called inactive. The source made the active and inactive calls. Cut-off read from the data, not from the text of the source: active = growth inhibition above about 70%; inactive = the rest.

Regarding `CCOC(=N)c1cn(C2OC(CO)C(O)C2O)c2nc[nH]c(=O)c12` (stereo not given), the growth inhibition in assay [1] is 3.35%; in assay [2] it was -5.25%; in assay [3], 11.2%; in assay [4], 23.4%; in assay [5], 16.2%; in assay [6], 0.4%.
In the case of `OCCCCCCN=Cc1ccccc1O.OCCCCCCN=Cc1ccccc1O.[Cu]`, the growth inhibition was 47.9% in assay [1]; -1.2% in assay [2]; 72.2% (active) in assay [3]; -48.2% in assay [4]; 4.25% in assay [5]; 14.8% in assay [6].
Consider `O=[N+]([O-])c1cc(F)c(F)cc1F`, for which the growth inhibition in assay [1] is -26.9%; in assay [2] it was 4.15%; in assay [3] it was -21.1%; in assay [4], -32.2%; in assay [5] it was -14.6%; in assay [6] it was 26.9%.
With `O=c1cc(O)nc(CO)[nH]1`, the growth inhibition in assay [1] was -4.15%; in assay [2], -5.75%; in assay [3], -41.9%; in assay [4], -14.7%; in assay [5], 3.9%; in assay [6], 2.6%.
For `CC[N+](C)(CC)C(Cc1ccccc1)c1ccccc1` (stereo not given), the growth inhibition was 1% in assay [1]; 8.8% in assay [2]; 24.6% in assay [3]; 23% in assay [4]; -5.8% in assay [5]; 4.3% in assay [6].
With `O=C1CSC(=S)N1c1cccc(F)c1`, the growth inhibition in assay [1] was 32.1%; in assay [2], -10.6%; in assay [3], 2.1%; in assay [4] it was -27.2%; in assay [5], -18.1%; in assay [6], 3.65%.
On to `CCOC(=O)c1ccc(OCC)cc1O`, for which the growth inhibition in assay [1] is 2.25%; in assay [2], -8%; in assay [3], 0.6%; in assay [4], -17.6%; in assay [5] it was -30.4%; in assay [6], -15.8%.
For `O=C1C2=Cc3ccccc3CCN2c2ccc([N+](=O)[O-])cc21`, the growth inhibition is -28.9% in assay [1]; 5.35% in assay [2]; -39.4% in assay [3]; -7% in assay [4]; 1.7% in assay [5]; -24.2% in assay [6].
With `COC(C(=O)[O][Ge]([CH3])([CH3])[CH3])c1ccccc1` (stereo not given), the growth inhibition is 13.8% in assay [1]; -17.8% in assay [2]; -6.85% in assay [3]; 31.4% in assay [4]; -2.15% in assay [5]; -9.25% in assay [6].
On to `CN(CCc1ccccn1)/[N+]([O-])=N/O` (tested in a mixture with another compound), for which the growth inhibition in assay [1] is -30.8%; in assay [2] it was -36.9%; in assay [3] it was 4.15%; in assay [4], 11.2%; in assay [5] it was -3.35%; in assay [6], -4.65%.
Regarding `CCCCc1ccc(N=Nc2ccccc2)cc1`, the growth inhibition in assay [1] was -9.35%; in assay [2], -17.5%; in assay [3] it was -15.6%; in assay [4], -59%; in assay [5], -6.05%; in assay [6], -32.2%.
As to `COC(=N)/C(C#N)=N/C1OCC(O)C(O)C1O` (stereo not given), the growth inhibition is 5.65% in assay [1]; -21.1% in assay [2]; 2.15% in assay [3]; -31.6% in assay [4]; 0.35% in assay [5]; 0.45% in assay [6].
Consider `COC(=O)C1C(C(=O)OC)C2(C)C(=O)C1(C)C(c1ccccc1)=C2c1ccccc1` (stereo not given), for which the growth inhibition is -0.7% in assay [1]; 2.55% in assay [2]; -5.4% in assay [3]; -12.3% in assay [4]; 1.15% in assay [5]; 5.15% in assay [6].
Turning to `NC(CCCCO)C(=O)O` (stereo not given), the growth inhibition in assay [1] is -6.8%; in assay [2], -35.8%; in assay [3] it was 4.1%; in assay [4] it was 23.1%; in assay [5], -29.1%; in assay [6] it was -15%.
For the molecule `Nc1nc2c(=O)[nH]c(=O)[nH]c2n1C1OC(CO)C(O)C1O` (stereo not given), the growth inhibition was 4.7% in assay [1]; -3.9% in assay [2]; 0.35% in assay [3]; 4.9% in assay [4]; 14.2% in assay [5]; -6.1% in assay [6].
For `ClC1CCCCC1`, the growth inhibition is -12.8% in assay [1]; -2.55% in assay [2]; -0.35% in assay [3]; -7.95% in assay [4]; -7.2% in assay [5]; -31.2% in assay [6].
Consider `CCCC(=O)N[C@H]1C2C3CC4C5CC(C42)C1(C)C53` (stereo not given in full), for which the growth inhibition in assay [1] is -5.3%; in assay [2], -17.4%; in assay [3], 3.8%; in assay [4] it was 10.3%; in assay [5], 7.25%; in assay [6], -17.2%.
On to `NC(=O)NNC(=O)NC12CC3CC(CC(C3)C1)C2`, for which the growth inhibition in assay [1] was -19%; in assay [2], -11.8%; in assay [3], -10.2%; in assay [4] it was -45.8%; in assay [5], 0.65%; in assay [6] it was 21.6%.
On to `S=C(S)NC1CCCCC1`, for which the growth inhibition is -28.9% in assay [1]; -18.3% in assay [2]; -12.2% in assay [3]; -44% in assay [4]; -13.1% in assay [5]; -3.75% in assay [6].
In the case of `CCOC(=O)C(CO)NC(=O)C[NH-].CCOC(=O)C(CO)NC(=O)C[NH-].[Cl][Pt+2][Cl]` (stereo not given), the growth inhibition in assay [1] was -12.5%; in assay [2], -8.55%; in assay [3] it was -17.4%; in assay [4], -34.4%; in assay [5], -3.5%; in assay [6], 12.2%.

For the origin of these results see PubChem BioAssay (NCI).
